Sampled rows, rich in hits. Any-hit rate of the full collection: about 1%.
PriA SSB inh – K. pneumoniae PriA-SSBct interaction inhibition. hit rate 0.6% among 430,000. AID 1272365. inhibition, % at 33 µM. AlphaScreen SSBct-PriA binding, biotinylated peptide; in the data active = inhibition mostly above about 37%, no sharp cut-off; inactive = mostly below about 20%
Sa ugtP lethal – growth inhibition of S. aureus ugtP deletion strain. S. aureus RN4220 ugtP deletion, OD600 growth, 16 h. growth inhibition, % (no concentration beside the values). hit rate 0.54% among 330,000. AID 1259309; in the data active = growth inhibition above about 68%
Mtb hypoxia inh – reduces hypoxia-regulated biosensor signal in M. tuberculosis | AID 1159583 | fluorescence inhibition, % (no concentration beside the values) | M. tuberculosis hypoxia-regulated fluorescent reporter, fluorescence | hit rate 0.1% among 300,000; in the data active = fluorescence inhibition mostly above about 23%, no sharp cut-off; inactive = mostly below about 17%
Mtb bLac sens – beta-lactam sensitization of Mtb H37Rv | M. tuberculosis H37Rv growth with meropenem, percent inhibition | inhibition, % at 25 µM | hit rate 0.27% among 330,000 | AID 434955; call rule not given here;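 also: growth measured after seven days incubation then overnight dye step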
RN4220 kill – S. aureus RN4220 growth inhibition; inhibition, % (test concentration not listed); OD600, 16 h; AID 1259311; hit rate 0.33% among 330,000; in the data active = inhibition above about 85%
A number is an active result; ! = not confirmed by another sample.

CCc1ccc(NC(=O)CSc2ncc(S(=O)(=O)c3ccc(C)cc3C)c(=O)[nH]2)cc1 was read as PriA SSB inh 69.0.
O=Cc1ccc2cccnc2n1 was read as PriA SSB inh inactive, Sa ugtP lethal inactive, Mtb hypoxia inh inactive, Mtb bLac sens inactive and RN4220 kill inactive.
Cc1cc(C)cc(OCCNC(=O)c2ccc(F)c(F)c2)c1 was read as PriA SSB inh inactive.
Screening O=C(NC(=S)Nc1ccc(S(=O)(=O)N2CCCCC2)cc1)c1ccccc1 returned PriA SSB inh inactive, Sa ugtP lethal 85.9, Mtb bLac sens inactive and RN4220 kill inactive.
Cc1cccnc1NC(=S)Nc1ncccc1C was read as PriA SSB inh inactive, Sa ugtP lethal inactive, Mtb hypoxia inh inactive, Mtb bLac sens inactive and RN4220 kill inactive.
O=C1c2ccccc2C(=O)c2c1oc(C(F)(F)F)c2C(=O)c1ccccc1 was read as PriA SSB inh inactive, Sa ugtP lethal 79, Mtb bLac sens inactive and RN4220 kill 94.
`CCCCCCCC[n+]1cccc2c3ccccc3ccc21` gave PriA SSB inh inactive, Sa ugtP lethal 101, Mtb hypoxia inh inactive, Mtb bLac sens inactive and RN4220 kill 100.
Clc1ccc2nc(CN3CCCc4ccccc43)cn2c1 was read as PriA SSB inh 42.6, Sa ugtP lethal inactive, Mtb hypoxia inh inactive, Mtb bLac sens inactive and RN4220 kill inactive.
Cc1nn(-c2ccccc2)c2c1C1(C(=O)N(C)c3ccccc31)C(C#N)=C(N)O2 (stereo not given) was read as PriA SSB inh inactive, Sa ugtP lethal inactive, Mtb hypoxia inh inactive, Mtb bLac sens inactive and RN4220 kill inactive.
`CC1CCN(c2oc(-c3ccccc3Cl)nc2C#N)CC1` gave PriA SSB inh 48.7, Sa ugtP lethal inactive, Mtb bLac sens inactive and RN4220 kill inactive.
For Cc1nc(SCc2ccccc2F)c2oc3ccccc3c2n1 the results were PriA SSB inh inactive, Sa ugtP lethal inactive, Mtb hypoxia inh 39.8, Mtb bLac sens inactive and RN4220 kill inactive.
Screening O=C(Nc1nc(-c2ccccn2)cs1)c1ccc([N+](=O)[O-])cc1 returned PriA SSB inh 102.
Cc1cc(C)cc(-n2ccnc2SCC(=O)Nc2cccc(Cl)c2)c1 was read as PriA SSB inh 47.0.
Cc1c2ccncc2c(C)c2c1[nH]c1ccccc12 was read as PriA SSB inh inactive, Sa ugtP lethal 99.8, Mtb hypoxia inh 60.0, Mtb bLac sens inactive and RN4220 kill 98.2.
For Cc1cccc(NC(=S)NCc2ccc3c(c2)cc(C)n3C)c1C the results were PriA SSB inh 72.1, Sa ugtP lethal inactive, Mtb hypoxia inh inactive, Mtb bLac sens inactive and RN4220 kill inactive.
`O=C1NC2(CCCCC2)Cc2ccccc21` gave PriA SSB inh inactive, Sa ugtP lethal inactive, Mtb hypoxia inh inactive, Mtb bLac sens inactive and RN4220 kill inactive.
`O=C(/C=C/c1ccco1)C1=C(O)C(=O)N(CCN2CCOCC2)C1c1cccc(F)c1` (stereo not given) gave PriA SSB inh inactive.
`Cc1nc(-c2ccccc2F)sc1CNC(=O)c1c(-c2ccccc2Cl)noc1C` gave PriA SSB inh inactive.
`Cc1nnsc1C(=O)Nc1cccc(-c2csc(Nc3ccc(F)cc3F)n2)c1` gave PriA SSB inh inactive.
For CCN(CC)c1ccc(N)cc1 the results were PriA SSB inh 65.1 and Mtb bLac sens inactive.
`Cc1ccc2nc(-c3ccc(NC(=O)Cc4csc(NC(=O)C5CC5)n4)cc3)sc2c1` gave PriA SSB inh inactive.
`CN(CC1CCCO1)S(=O)(=O)c1ccc(C(=O)Nc2nc(-c3ccccn3)cs2)cc1` (stereo not given) gave PriA SSB inh 44, Sa ugtP lethal inactive, Mtb hypoxia inh inactive, Mtb bLac sens inactive and RN4220 kill inactive.
`CCC1CCc2c(sc3c2C(=O)NC(c2ccccn2)N3)C1` (stereo not given) gave PriA SSB inh inactive.
Screening O=C(Cc1csc(NC(=O)Nc2ccc(Cl)cc2)n1)NCc1ccco1 returned PriA SSB inh inactive.
O=C(Nc1nc(-c2ccccn2)cs1)c1ccc(I)cc1 was read as PriA SSB inh inactive.
Oc1ccccc1NCC(O)Cn1ccc2ccccc21 (stereo not given) was read as PriA SSB inh 59, Sa ugtP lethal inactive, Mtb hypoxia inh inactive, Mtb bLac sens inactive and RN4220 kill inactive.
`Cc1nc(C)c(C(=O)NCCn2ncc3c(=O)n(Cc4ccccc4F)cnc32)s1` gave PriA SSB inh inactive.

Screens (PubChem)
